Experimental data reported in a collection of fitness landscapes (doi:10.1016/j.celrep.2020.107928).
Over roughly 81,000 sequences, “one-hybrid fitness for binding NBS DNA” has its median near -0.1; the highest 2% begin near 0.36. Shown is part of a subset that was picked to be rich in the highest values.

B1: Caulobacter ParB omega fusion; a variant is named by its letters at X, in order, B8GW30 (parent)
chain: MESVVVGEPGMSEGRRGLGRGLSALLGEVDAAPAQAPGEQLGGSREAPIEILQRNPDQPRRTFREEDLEDLSNSIREKGVLQPILVRPSPDTAGEYQIVAGERAWRAAQRAGLKTVPIMVRELDDLAVLEIGIIENVQRADLNVLEEALSYKVLMEKFERTQENIAQTIGKSXSHVANXMRLLXLPDEVQSYLVSGELTAXHARAIAAAADPVALAKQIIEGGLSVRETEALARKAPNLSAGKSKGGRPPRVKDTDTQALESDLSSVLGLDVSIDHRGSTGTLTITYATLEQLDDLCNRLTRGI

Variants of: B1
Assay: one-hybrid fitness for binding NBS DNA (the Noc-binding site; scaled: cognate 1, non-cognate 0); higher = stronger binding
Details: with NBS DNA site
How it was run: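 Caulobacter ParB libraries with four specificity codons randomised were screened by bacterial one-hybrid selection in the E. coli USO strain, using a HIS3 reporter whose site lies 19 bp from the promoter. Selection ran for 48 hours at 37°C on M9 lacking histidine, with 0.1 mM IPTG and 5 mM 3-AT. Plasmids were Illumina-sequenced before and after selection, three replicate libraries were pooled, and variants with under 10 reads were dropped. Fitness is the log change in each variant's read ratio to wild type, rescaled against the cognate and non-cognate sites.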

Going from QYCN to QYRR, the “one-hybrid fitness for binding NBS DNA” value rises from at most 0.2 to 0.979.

Compared with QYHN, QYHS is higher in “one-hybrid fitness for binding NBS DNA” value: at most 0.2 for the first, 0.417 for the second.

First: QYGR
Second: QYHP
The “one-hybrid fitness for binding NBS DNA” value of the first is higher: 0.553 for the first, at most 0.2 for the second.

Going from QYER to WNEY, the “one-hybrid fitness for binding NBS DNA” value falls from 0.31 to at most 0.2.

VWCR and ATSP cannot be ordered by “one-hybrid fitness for binding NBS DNA” value: at most 0.2 for the first, at most 0.2 for the second.

GRTC and VDLS cannot be ordered by “one-hybrid fitness for binding NBS DNA” value: at most 0.2 for the first, at most 0.2 for the second.

Compared with QYGD, QYSR is higher in “one-hybrid fitness for binding NBS DNA” value: at most 0.2 for the first, 0.499 for the second.

QYNN and QYSD cannot be ordered by “one-hybrid fitness for binding NBS DNA” value: at most 0.2 for the first, at most 0.2 for the second.

First: QYGN
Second: QYNS
The “one-hybrid fitness for binding NBS DNA” value of the first is lower: at most 0.2 for the first, 0.437 for the second.

Going from QYNH to QYGS, the “one-hybrid fitness for binding NBS DNA” value rises from 0.246 to 0.377.

Going from QYDR to QYDS, the “one-hybrid fitness for binding NBS DNA” value falls from 0.305 to 0.203.

Compared with QYNR, QYSN is lower in “one-hybrid fitness for binding NBS DNA” value: 0.599 for the first, at most 0.2 for the second.

KTNH and HNTA cannot be ordered by “one-hybrid fitness for binding NBS DNA” value: at most 0.2 for the first, at most 0.2 for the second.

HIMR and YTFW cannot be ordered by “one-hybrid fitness for binding NBS DNA” value: at most 0.2 for the first, at most 0.2 for the second.

SKSC and VRCG cannot be ordered by “one-hybrid fitness for binding NBS DNA” value: at most 0.2 for the first, at most 0.2 for the second.

PIKT and QYMF cannot be ordered by “one-hybrid fitness for binding NBS DNA” value: at most 0.2 for the first, at most 0.2 for the second.

Compared with QYHR, QYWS is lower in “one-hybrid fitness for binding NBS DNA” value: 0.541 for the first, 0.204 for the second.

Going from QYMD to QYWR, the “one-hybrid fitness for binding NBS DNA” value rises from at most 0.2 to 0.414.

QYHD and QYQC cannot be ordered by “one-hybrid fitness for binding NBS DNA” value: at most 0.2 for the first, at most 0.2 for the second.

QYWH and QYQK cannot be ordered by “one-hybrid fitness for binding NBS DNA” value: at most 0.2 for the first, at most 0.2 for the second.

Going from QYHG to QYQR, the “one-hybrid fitness for binding NBS DNA” value rises from at most 0.2 to 0.493.

First: QYMR
Second: NPVN
The “one-hybrid fitness for binding NBS DNA” value of the first is higher: 0.482 for the first, at most 0.2 for the second.

YEWR and QQIF cannot be ordered by “one-hybrid fitness for binding NBS DNA” value: at most 0.2 for the first, at most 0.2 for the second.

YGVH and SDSA cannot be ordered by “one-hybrid fitness for binding NBS DNA” value: at most 0.2 for the first, at most 0.2 for the second.

TTTF and EAYV cannot be ordered by “one-hybrid fitness for binding NBS DNA” value: at most 0.2 for the first, at most 0.2 for the second.

QLSK and GGTS cannot be ordered by “one-hybrid fitness for binding NBS DNA” value: at most 0.2 for the first, at most 0.2 for the second.

IDHN and HIKY cannot be ordered by “one-hybrid fitness for binding NBS DNA” value: at most 0.2 for the first, at most 0.2 for the second.

SKIG and APVA cannot be ordered by “one-hybrid fitness for binding NBS DNA” value: at most 0.2 for the first, at most 0.2 for the second.

QMVN and NMKT cannot be ordered by “one-hybrid fitness for binding NBS DNA” value: at most 0.2 for the first, at most 0.2 for the second.

First: QMKT
Second: QMVT
The “one-hybrid fitness for binding NBS DNA” value of the first is higher: 0.75 for the first, 0.373 for the second.

DMKT and EKHS cannot be ordered by “one-hybrid fitness for binding NBS DNA” value: at most 0.2 for the first, at most 0.2 for the second.

VRAW and HGTC cannot be ordered by “one-hybrid fitness for binding NBS DNA” value: at most 0.2 for the first, at most 0.2 for the second.

VCQG and HNDV cannot be ordered by “one-hybrid fitness for binding NBS DNA” value: at most 0.2 for the first, at most 0.2 for the second.

TFTP and WASL cannot be ordered by “one-hybrid fitness for binding NBS DNA” value: at most 0.2 for the first, at most 0.2 for the second.

AFSH and QKYP cannot be ordered by “one-hybrid fitness for binding NBS DNA” value: at most 0.2 for the first, at most 0.2 for the second.

Compared with QKHN, QKHY is higher in “one-hybrid fitness for binding NBS DNA” value: at most 0.2 for the first, 0.206 for the second.

Going from QKRR to NKRR, the “one-hybrid fitness for binding NBS DNA” value falls from 0.993 to 0.235.

Compared with QKER, QKHR is higher in “one-hybrid fitness for binding NBS DNA” value: 0.363 for the first, 0.661 for the second.

First: QKGR
Second: QKGN
The “one-hybrid fitness for binding NBS DNA” value of the first is higher: 0.616 for the first, at most 0.2 for the second.

QKGP and DKRR cannot be ordered by “one-hybrid fitness for binding NBS DNA” value: at most 0.2 for the first, at most 0.2 for the second.

First: QKYR
Second: PTNP
The “one-hybrid fitness for binding NBS DNA” value of the first is higher: 0.505 for the first, at most 0.2 for the second.

HCFY and IFEL cannot be ordered by “one-hybrid fitness for binding NBS DNA” value: at most 0.2 for the first, at most 0.2 for the second.

SQFR and SQRR cannot be ordered by “one-hybrid fitness for binding NBS DNA” value: at most 0.2 for the first, at most 0.2 for the second.

VILC and QAWG cannot be ordered by “one-hybrid fitness for binding NBS DNA” value: at most 0.2 for the first, at most 0.2 for the second.

NLDR and PTAP cannot be ordered by “one-hybrid fitness for binding NBS DNA” value: at most 0.2 for the first, at most 0.2 for the second.

DHKN and EVMR cannot be ordered by “one-hybrid fitness for binding NBS DNA” value: at most 0.2 for the first, at most 0.2 for the second.

TDVL and SRRL cannot be ordered by “one-hybrid fitness for binding NBS DNA” value: at most 0.2 for the first, at most 0.2 for the second.

First: GLRT
Second: RKDR
The “one-hybrid fitness for binding NBS DNA” value of the first is lower: at most 0.2 for the first, 0.443 for the second.

Going from RKNP to RKNR, the “one-hybrid fitness for binding NBS DNA” value rises from at most 0.2 to 0.639.

RKHF and RKHQ cannot be ordered by “one-hybrid fitness for binding NBS DNA” value: at most 0.2 for the first, at most 0.2 for the second.

Going from RKYN to RKHR, the “one-hybrid fitness for binding NBS DNA” value rises from at most 0.2 to 0.648.

First: RKYF
Second: RKNC
The “one-hybrid fitness for binding NBS DNA” value of the first is lower: at most 0.2 for the first, 0.281 for the second.

First: RKYR
Second: GTKM
The “one-hybrid fitness for binding NBS DNA” value of the first is higher: 0.573 for the first, at most 0.2 for the second.

DLTE and LAPI cannot be ordered by “one-hybrid fitness for binding NBS DNA” value: at most 0.2 for the first, at most 0.2 for the second.

SAAD and NGLS cannot be ordered by “one-hybrid fitness for binding NBS DNA” value: at most 0.2 for the first, at most 0.2 for the second.

NRSI and RRTL cannot be ordered by “one-hybrid fitness for binding NBS DNA” value: at most 0.2 for the first, at most 0.2 for the second.

LHEN and HLQP cannot be ordered by “one-hybrid fitness for binding NBS DNA” value: at most 0.2 for the first, at most 0.2 for the second.

MMSM and LRWK cannot be ordered by “one-hybrid fitness for binding NBS DNA” value: at most 0.2 for the first, at most 0.2 for the second.

Compared with RKSH, RKQR is higher in “one-hybrid fitness for binding NBS DNA” value: 0.211 for the first, 0.573 for the second.

Compared with RKQQ, RKSR is higher in “one-hybrid fitness for binding NBS DNA” value: at most 0.2 for the first, 0.581 for the second.

Compared with RKGP, RKWR is higher in “one-hybrid fitness for binding NBS DNA” value: at most 0.2 for the first, 0.49 for the second.

Compared with RKGH, RKSD is lower in “one-hybrid fitness for binding NBS DNA” value: 0.301 for the first, at most 0.2 for the second.

First: RKWH
Second: RKGR
The “one-hybrid fitness for binding NBS DNA” value of the first is lower: at most 0.2 for the first, 0.606 for the second.

RKWP and RKQM cannot be ordered by “one-hybrid fitness for binding NBS DNA” value: at most 0.2 for the first, at most 0.2 for the second.

MTIG and VDYG cannot be ordered by “one-hybrid fitness for binding NBS DNA” value: at most 0.2 for the first, at most 0.2 for the second.

AHFR and QHIC cannot be ordered by “one-hybrid fitness for binding NBS DNA” value: at most 0.2 for the first, at most 0.2 for the second.

TCFS and VSQV cannot be ordered by “one-hybrid fitness for binding NBS DNA” value: at most 0.2 for the first, at most 0.2 for the second.

PITE and GSCV cannot be ordered by “one-hybrid fitness for binding NBS DNA” value: at most 0.2 for the first, at most 0.2 for the second.

NCKS and YSQQ cannot be ordered by “one-hybrid fitness for binding NBS DNA” value: at most 0.2 for the first, at most 0.2 for the second.

MHKT and PLRH cannot be ordered by “one-hybrid fitness for binding NBS DNA” value: at most 0.2 for the first, at most 0.2 for the second.

SRLF and IRKG cannot be ordered by “one-hybrid fitness for binding NBS DNA” value: at most 0.2 for the first, at most 0.2 for the second.

Compared with HKFT, RKRM is higher in “one-hybrid fitness for binding NBS DNA” value: at most 0.2 for the first, 0.258 for the second.

First: RKRK
Second: RKRR
The “one-hybrid fitness for binding NBS DNA” value of the first is lower: 0.222 for the first, 0.736 for the second.

For PTAM, the “one-hybrid fitness for binding NBS DNA” value was at most 0.2.
